# ROMK primary: modulators of human ROMK potassium channel. B-score at 10 µM. 130,000 tested, 2% active. P48048. Tet-inducible ROMK, thallium flux fluorescence; actives lie on both sides. AID 1918;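 active = signal ratio slope over the read window, or its plate-corrected B-score, at least 3 SD from the plate mean, either direction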;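 note: B-score of the F/F0 ratio slope over 7 to 12 s after thallium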
# Target sequence (P48048 whole entry, looked up): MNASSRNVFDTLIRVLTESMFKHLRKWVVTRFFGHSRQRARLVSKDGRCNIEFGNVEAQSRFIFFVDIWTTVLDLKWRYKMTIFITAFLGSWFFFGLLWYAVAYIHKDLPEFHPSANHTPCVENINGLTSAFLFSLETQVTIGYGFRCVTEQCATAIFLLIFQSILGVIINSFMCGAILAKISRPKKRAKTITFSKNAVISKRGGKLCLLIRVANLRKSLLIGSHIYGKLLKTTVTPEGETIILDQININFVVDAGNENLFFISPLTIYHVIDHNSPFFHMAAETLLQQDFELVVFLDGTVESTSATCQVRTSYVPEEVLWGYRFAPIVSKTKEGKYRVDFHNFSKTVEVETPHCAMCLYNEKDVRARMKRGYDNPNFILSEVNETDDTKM
# WT yeast gro inh: growth inhibition of WT yeast, mitochondrial fusion screen; 190,000 tested, 2.1% active; mitochondrial fusion phenotypic screen, WT strain; inhibition, % at 10 µM; in the data active = inhibition above about 58%; tested in S. cerevisiae
# PERK inhibitor: blocks human PERK kinase. 220,000 tested, 0.17% active. inhibition, % at 5.6 µM. Q9NZJ5. CHO PERK-DD fusion, SEAP luminescence translation reporter;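 active = inhibition above the mean inhibition of all tested compounds plus 3 SD, set separately per screening campaign, cut at about 2.9% in these data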;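 note: PERK kinase domain activated by AP20187 dimerizer at 100 nM; 0% = DMSO with dimerizer and 100% = rapamycin at 8.4 µM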
# Arbovirus inh: antivirals against arbovirus infection | inhibition, % at 10 µM | 200,000 tested, 0.37% active | arbovirus infection cell-based antiviral screen; in the data active = inhibition above about 30%
# An asterisk follows results filed as active; / = no result shown; ! = not confirmed by another sample. Compounds with a hit are over-represented: about 3.3% of the library has one in this group of screens.
SMILES,ROMK primary,WT yeast gro inh,PERK inhibitor,Arbovirus inh
CCOC(=O)c1c(N)sc(C(O)(C(F)(F)F)C(F)(F)F)c1-c1ccc(Cl)cc1,1.1,96*,-1,-34
CC(C)COc1ccc(CNC(=S)NCc2ccccc2)cc1,-0.11,69*,1,-42
CCC(C)c1ccc(NC(=S)Nc2ccc(OC)cc2)cc1 (centres undefined),/,72*,0,10
O=C(Nc1nnc(SCc2ccc(F)cc2)s1)c1ccc2c(c1)C(=O)N(c1ccccc1Cl)C2=O,1.2,5,1,44*
CCCCCCCCCc1nc2sc3c(c2c(=O)n1NC(=O)c1ccc([N+](=O)[O-])cc1)CC(C)(C)OC3,1.4,64*,1,-31
O=C1C(Cl)=C(N2CCN(c3ccccc3[N+](=O)[O-])CC2)C(=O)c2ccccc21,-1.5,24,1,-36
CCOCCCNC(=O)/C(C#N)=C/c1ccc(C)o1,-0.15,-8,1,5
Cc1ccc(N2C(=O)CC(Cc3cccc(C)c3)C2=O)cc1 (centres undefined),0.16,0,0,-9
COc1cc(NC(=S)NCCC(c2ccccc2)c2ccccc2)cc(OC)c1,0.19,66*,-1,-23
Cc1ccnc(NS(=O)(=O)c2cc(C(F)(F)F)ccc2Cl)c1,/,/,3.4*,/
N#Cc1c(-c2ccccc2)nc(SCC(=O)Nc2nnc(C(F)(F)F)s2)[nH]c1=O,2.1,-4,1,73*
C=CCNC(=O)/C(C#N)=C/c1cc(Br)ccc1OC,-0.76,-6,1,-2
CCCNC1=CC(=O)CC(C)(C)C1,0.19,-6,3,3
CCCCCCOc1ccc(-c2ccc(C#N)cn2)cc1,/,30,3.1*,15
CCOc1ccc(-n2c(=O)c3c4c(sc3n(CC(=O)NCC3CCCO3)c2=O)CCCC4)cc1 (centres undefined),0.08,15,-1,9
COc1cc(/C=C/C(=O)OCC(=O)Nc2ccc(NC(C)=O)cc2)cc(S(=O)(=O)N2CCc3ccccc32)c1OC,-0.35,-31,1,12
CC(NC(=O)/C(=C/c1ccc(OC(F)F)cc1)c1ccccc1)c1ccccc1 (centres undefined),/,65*,0,-8
CC1OC2(OC1C)C(=O)Nc1ccccc12 (centres undefined),2,-21,0,-2
Cc1ccc(S(=O)(=O)N2CCN(c3ccnc4cc(Cl)ccc34)CC2)cc1C,0.35,69*,1,30*
O=C(NCc1cccs1)C12CC3CC(CC(C3)C1)C2,-1,-52,1,22
CC[n+]1c(C=C2C=C(C)OC(C)=C2)sc2ccccc21,-2.4,69*,0,-6
Clc1ccc2nc(CSCc3ccccc3)cn2c1,-0.56,36,1,4
Cc1csc2nc(CNC(=O)CCC(=O)O)cn12,/,2,3.4*,11
O=C(CCS(=O)(=O)Cc1ccccc1)NCCc1ccccc1,0.72,-12,0,1
O=C(CN1CCN(c2ccccn2)CC1)N(c1ccccc1)c1ccc2ccccc2c1,/,63*,-1,3
SMILES,ROMK primary,WT yeast gro inh,PERK inhibitor,Arbovirus inh
CCOc1ccc(OCC)c(S(=O)(=O)NCCOC23CC4CC(CC(C4)C2)C3)c1,-0.43,74*,-1,-3
COc1ccc(C2C3=C(CC(C)(C)CC3=O)Oc3ncn(Cc4ccccc4)c(=N)c32)cc1 (centres undefined),-0.5,97*,-3,-30
OCC1(CCOc2ccccc2)CCN(Cc2nc3ccc(F)cc3[nH]2)CC1,-0.86,6,0,55*
Cn1c(CSc2nc3ccccc3s2)nnc1SCC(=O)NCCCN1CCOCC1,0.025,-6,0,19
COc1ccc(-c2csc(NC(=O)Cc3cccc4ccccc34)c2C(=O)O)cc1,0.58,2,1,47*
N#Cc1cc(-c2ccccc2)cnc1Cl,/,0,-1,0
O=C1OC(c2ccc(F)cc2)=C/C1=C\c1ccc([N+](=O)[O-])o1,0.3,85*,1,-34
O=C(Nc1ccccc1C(=O)N1CCOCC1)C1CCCO1 (centres undefined),/,-8,0,-1
Clc1ccc(OCCn2cnc3ccccc32)c(Cl)c1,/,68*,0,-7
Cc1nnc(-c2cnn(-c3ccccc3)c2N)n1Cc1ccncc1,/,-7,0,2
O=C(c1cccc(C(=O)N2CCN(c3ccccc3)CC2)c1)N1CCN(c2ccccc2)CC1,-0.28,18,-1,18
NC(=O)NCCC1=CCCCC1,0.27,59*,0,9
CC(=O)OCCNC(=O)Cn1cnc2c1c(=O)n(C)c(=O)n2C,/,6,1,3
O=C1NCCc2c1[nH]c1c(Cl)ccc(Cl)c21,-2.4,89*,1,10
CC(C)c1ccc(S(=O)(=O)/N=C2/C=CC(=O)c3ccccc32)cc1,1.7,68*,2,-7
Cc1nn(C(C)C(=O)NNC(=S)Nc2ccc(Cl)cc2)c(C)c1[N+](=O)[O-] (centres undefined),-1,1,0,-2
O=c1[nH]nc(Cc2ccc3ccccc3n2)c2ccccc12,/,-29,-1,-2
COc1ccc(C)cc1N(C(=O)c1ccc(F)cc1)c1nc2ccccc2s1,-0.00016,69*,-1,1
CCC(=O)Nc1ccc(F)c(Cl)c1,-1.5,-8,0,8
OC(c1ccccc1)c1cccnc1 (centres undefined),-0.11,11,-1,3
CCOc1cc(C2NC(=S)NC(C)=C2C(=O)Nc2ccc(OC)cc2)ccc1O (centres undefined),0.35,-2,3.4*,10
O=C(Nn1c(-c2ccc(Br)cc2)nc2ccccc2c1=O)c1ccncc1,1,12,0,15
N[C@@H](Cc1cc(I)c(Oc2ccc(O)c(I)c2)c(I)c1)C(=O)O,/,1,1,47*!
O=C(O)C1CSC2(CCN(Cc3ccccc3)CC2)N1 (centres undefined),0.64,11,1,4
Cc1ccc(OCc2n[nH]c(=S)n2-c2ccccc2)cc1C,0.052,67*,0,4
SMILES,ROMK primary,WT yeast gro inh,PERK inhibitor,Arbovirus inh
CCOC(=S)SCC(=O)Nc1nc(-c2ccccc2)cs1,/,80*,0,-3
N#CCC(=O)N/N=C/c1cc(-c2ccccc2)n(-c2ccc(Cl)cc2)c1-c1ccccc1,1.3,80*,1,-10
NS(=O)(=O)c1ccc(NC(=O)COC(=O)c2cc3ccccc3cc2O)cc1,/,/,0,/
Cc1ccc(C)c(Cn2cnc3c(cnn3C(C)(C)C)c2=O)c1,-1.1,61*,0,6
Cc1cccc(-n2ncc3c(N4CCCc5ccccc54)ncnc32)c1,1,71*,0,-16
Cc1ccc2c(c1)c(Sc1ccccc1)c(CC(=O)O)n2C,2,-31,1,31*
Cc1ccc(C(c2nnnn2C2CCCCC2)N(C)C2CCCCC2)cc1 (centres undefined),-1.6,81*,0,-25
O=C(N/N=C/c1cn(Cc2ccccc2)c2ccccc12)c1cccnc1,/,-3,0,-4
Cc1[nH]c2c(ccc3cccnc32)c1C,/,/,0,/
CCOC(=O)c1cnn(-c2ccc(Cl)cc2)c1C1CCN(C(=O)OC(C)(C)C)CC1,0.12,3,-1,3
COc1ccc(C2NCCc3c2[nH]c2ccccc32)cc1COc1ccc(F)cc1 (centres undefined),-1.6,87,-1,-36
